# Source: PubChem (National Center for Advancing Translational Sciences (NCATS))
# Compounds with a hit are over-represented: about 10% of the library has one in this group of screens.
# G9a block: qHTS Assay for Inhibitors of Histone Lysine Methyltransferase G9a | Histone-lysine N-methyltransferase EHMT2 (Homo sapiens), Q96KQ7 | G9a H3K9 monomethylation, AlphaScreen, 2 h | Potency, µM (highest dose often 102 µM), for the others: at the highest dose activity, negative = inhibition, usual class: inhibitors | 350,000 tested, 8.8% active | AID 504332, 2011; further: potency means the concentration at half of the fitted maximal effect; on the % scale 0 is the no-effect control and ±100 the full control effect; nearly all actives have a fitted effect of over 75% in size
#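 AlphaScreen detection with an anti-monomethyl H3K9 antibody quantified product after a 2 h room-temperature reaction containing 500 nM biotinylated H3K9 peptide, 20 µM SAM and 20 nM enzyme, which had been preincubated 15 min with compound.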
# Six1-Eya2 inh: qHTS Assay for Inhibitors of the Six1/Eya2 Interaction | Homeobox protein SIX1 (Homo sapiens) + Protein phosphatase EYA2 (Homo sapiens), … | AlphaScreen GST-Six1/His-Eya2 binding, biochemical; hits give low values | activity change, % (no concentration beside the values) | 360,000 tested, 0.56% active; in the data active means activity change below about -65%; inconclusive means mostly about -30% to -63%; further: on the % scale 0 is the no-effect control and ±100 the full control effect
#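 Homogeneous AlphaScreen proximity assay pairing GST-Six1 with His-tagged Eya2 (added as 5X mix: 250 nM and 500 nM) in 50 mM Tris pH 8.0, 300 mM NaCl, 1 mM TCEP. Glutathione donor and nickel acceptor beads; 1 h, 37 °C, dark.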
# HP1b binding inh: HTS for Inhibitors of HP1-beta Chromodomain Interactions with Methylated Histone Tails. AlphaScreen HP1-beta / biotin-H3K9me3 peptide binding. AID 540317, 2011. Potency, µM (highest dose often 114 µM), without a hit: at the top dose activity change, negative = inhibition, most hits filed as inhibitors. Chromobox protein homolog 1 (Homo sapiens), P83916. 390,000 tested, 0.56% active; further: potency means the concentration at half of the fitted maximal effect; nearly all actives have a fitted effect of over 70% in size
#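 HP1-beta protein (50 nM final) preincubated 30 min at room temperature with biotinylated H3(1-18)K9me3 peptide (50 nM) in PBS pH 7.4, 0.01% Tween-20, then compound added for 30 min. AlphaScreen streptavidin donor/nickel chelate acceptor beads (10 ug/mL final), 30 min dark, luminescence read.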
# JMJD2A Tudor inh: qHTS Assay for Inhibitors of JMJD2A-Tudor Domain; AlphaScreen JMJD2A-Tudor / H3K4me3 peptide binding; 390,000 tested, 4.4% active; Lysine-specific demethylase 4A (Homo sapiens), O75164; Potency, µM (series often up to 114 µM), without a hit: at the highest dose activity change, negative = inhibition, actives largely listed as inhibitors; further: potency means the concentration at half of the fitted maximal effect; on the % scale 0 is the no-effect control and ±100 the full control effect; nearly all actives have a fitted effect of over 50% in size
# Target sequence (O75164 whole entry, looked up, the tested form may be a part): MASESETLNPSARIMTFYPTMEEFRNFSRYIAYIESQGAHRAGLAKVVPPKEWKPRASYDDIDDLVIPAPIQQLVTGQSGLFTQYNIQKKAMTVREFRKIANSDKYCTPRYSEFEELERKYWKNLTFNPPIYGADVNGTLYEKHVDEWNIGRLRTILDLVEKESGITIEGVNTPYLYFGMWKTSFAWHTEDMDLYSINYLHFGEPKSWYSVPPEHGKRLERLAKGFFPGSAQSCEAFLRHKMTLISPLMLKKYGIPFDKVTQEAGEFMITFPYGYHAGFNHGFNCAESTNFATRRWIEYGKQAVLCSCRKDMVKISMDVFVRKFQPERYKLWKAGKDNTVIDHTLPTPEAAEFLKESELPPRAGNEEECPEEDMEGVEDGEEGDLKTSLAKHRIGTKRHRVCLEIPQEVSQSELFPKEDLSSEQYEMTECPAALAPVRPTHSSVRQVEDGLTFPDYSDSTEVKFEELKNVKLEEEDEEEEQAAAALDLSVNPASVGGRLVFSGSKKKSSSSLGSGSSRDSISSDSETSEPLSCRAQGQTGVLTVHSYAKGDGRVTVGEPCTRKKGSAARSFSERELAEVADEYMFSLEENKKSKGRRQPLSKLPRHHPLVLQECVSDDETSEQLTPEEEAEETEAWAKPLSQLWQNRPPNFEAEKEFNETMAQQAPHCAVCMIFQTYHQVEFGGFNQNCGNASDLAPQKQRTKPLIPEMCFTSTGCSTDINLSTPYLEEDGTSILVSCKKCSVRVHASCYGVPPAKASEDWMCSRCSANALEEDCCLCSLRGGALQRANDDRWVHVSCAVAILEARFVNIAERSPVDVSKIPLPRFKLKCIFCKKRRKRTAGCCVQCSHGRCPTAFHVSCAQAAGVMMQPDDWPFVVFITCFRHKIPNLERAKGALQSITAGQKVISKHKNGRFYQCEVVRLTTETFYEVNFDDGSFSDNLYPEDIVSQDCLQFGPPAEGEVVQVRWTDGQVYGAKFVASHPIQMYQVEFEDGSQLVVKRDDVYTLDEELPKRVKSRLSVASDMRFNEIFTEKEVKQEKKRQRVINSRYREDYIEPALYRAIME
# BAZ2B block: qHTS Assay for Inhibitors of BAZ2B. Bromodomain adjacent to zinc finger domain protein 2B (Homo sapiens), Q9UIF8. AlphaScreen BAZ2B-H3K14Ac peptide displacement. Potency, µM (highest dose often 114 µM), for inactives: top-dose activity change, negative = inhibition, hits mostly inhibitors. 360,000 tested, 4.4% active; further: potency means the concentration at half of the fitted maximal effect; on the % scale 0 is the no-effect control and ±100 the full control effect; nearly all actives have a fitted effect of over 60% in size
#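 BAZ2B (50 nM) with biotin-H3(5-23)K14Ac peptide (50 nM) in PBS pH 7.4, 0.01% Tween-20, preformed 30 min, then compound 30 min at room temperature; top concentration 110uM. AlphaScreen streptavidin donor/nickel chelate acceptor beads (10 ug/mL final), 20 min dark, signal read.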
# CtBP-E1A blk: qHTS Assay for Inhibitors of the CtBP/E1A Interaction; 340,000 tested, 0.49% active; AlphaScreen GST-E1A/His-CtBP binding, 1536-well; hits give low values; activity change, % (test concentration not listed); CtBP / adenovirus E1A interaction (AlphaScreen); in the data active means activity change below about -65%; inconclusive means mostly about -30% to -63%; further: on the % scale 0 is the no-effect control and ±100 the full control effect
#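 Steps: dispense buffer (Tris pH 8.0, NaCl 300 mM, TCEP 1 mM, BSA, Tween 20); add 5X protein mix (GST-E1A, His-CtBP, 125 nM each); pin 23 nL compound; 2 h at 37 °C, dark; add 5X beads (50 ug/mL); 1 h; read.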
# * = called active by the depositor; ? = inconclusive; nt = not tested or not shown; ! = not confirmed by another sample; [ ] = remark or other dose. Unless noted, the call rests on the fitted dose curve; in most records, active means well fitted inhibition curve with a large enough effect; inconclusive means small, poorly fitted or top-dose-only effect; inactive means no such curve, though single readings can be large or run the other way.
SMILES,G9a block,Six1-Eya2 inh,HP1b binding inh,JMJD2A Tudor inh,BAZ2B block,CtBP-E1A blk
CSc1ccc(C(=S)N2CCN(C(c3ccccc3)c3ccccc3)CC2)cc1,10µM*,-16.0,-38.8%,-30.5%,-36.6%,-6.2
Nc1ccc2c(c1)C(=O)C(=O)c1ccccc1-2,5.6%[0.501 µM],?,20µM*,?,?,?
Cc1ccc2nc(/C(C#N)=C/c3ccc(-c4cccc([N+](=O)[O-])c4)o3)[nH]c2c1,7.94µM*,17.1,-29.4%,?,?,0.0
COC(=O)[C@@]1(Cc2ccccc2)[C@H]2c3cc(C(=O)N4CCCC4)n(CCSCCO)c3C[C@H]2CN1C(=O)c1ccccc1,25.1µM*,nt,nt,nt,?,nt
CN(C)CCCN(C(=O)c1ccc(S(=O)(=O)N2CCOCC2)cc1)c1nc2ccc(F)cc2s1,nt,-22.0,4.0%,-24.5%,-9.5%,-1.1
COc1ccc(C2CC(c3ccccc3)Oc3c(C)ccc(C)c32)cc1 (stereo not drawn),nt,nt,50.1%,20.7%,nt,nt
Cc1cccc(CS(=O)(=O)Cc2ccc(C(=O)NCc3ccc(Cl)cc3)o2)c1,0.6%[59 µM],nt,37.8%,7.4%,3.9%,nt
COc1ccc(C)cc1NC(=O)CCn1nc(C)cc1C,-1.9%[59 µM],nt,29.4%,?,50.1µM*,nt
C[C@@H](NC(=O)[C@@H]1Cc2ccccc2CN1)C(=O)NCC1CCCO1 (stereo partly drawn),50.1µM*,5.5,38.8%,13.6%,-16.7%,nt
COc1ccc(C(CC(=O)Nc2cc(Cl)c(OC)cc2OC)N2Cc3ccccc3C2=O)cc1 (stereo not drawn),-33.2%[59 µM],nt,19.9%,-16.2%,-14.9%,nt
COc1cccc(CNC(=O)CCC2CCCN(C(=O)CCC(F)(F)F)C2)c1 (stereo not drawn),3.1%,-3.7,25.5%,-6.9%,2.8%,1.8
CN1CCC2(CCN3CCc4c(oc5ccccc45)C3C2)N(C)C1=O (stereo not drawn),15.8µM*!,nt,nt,nt,nt,nt
O=c1[nH]c(CN2CCCCC2)nc2ccccc12,?,-2.2,14.9%,?,-7.8%,2.0
CC(=O)Oc1ccc(N2C(=O)C3C4C=CC(O4)C3C2=O)cc1 (stereo not drawn),3.55µM*,-1.8,?,?,-28.1%,9.4
COc1ccc(S(=O)(=O)N2CCN(Cc3cccc(Cl)c3)CC2)cc1,-20.9%[59 µM],-0.2,16.0%,-11.8%,-0.9%,-3.1
Cc1cccc(CN2CCN(CC(=O)NCCc3ccc(Cl)cc3)C2=O)c1,1.0%[59 µM],nt,7.1%,-17.8%,-4.0%,nt
CC(C)c1ccc(S(=O)(=O)N2CCN(CC(=O)Nc3ccc(Cl)cc3F)CC2)cc1,-9.8%[12.7 µM],-11.2,38.4%,-10.1%,11.6%,-3.8
O=C1CC(=O)N(CCNc2ncc(C(F)(F)F)cc2Cl)C(=O)N1,6.6%[59 µM],-6.2,0.6%,-26.1%,-36.3%,3.9
O=C(CSc1nc2ccccc2c(=O)n1-c1ccccc1)NC(=O)CN1CCCC1=O,50.1µM*,-16.0,-19.7%,-16.7%,79.4µM*,-0.5
O=C1CCCC(O)=C1N=Nc1cccc(C(=O)O)c1,28.2µM*,-14.7,-25.6%,89.1µM*,nt,-0.3
CCC(CC)C(=O)Nc1nnc(-c2cccs2)s1,15.8µM*,3.9,-12.8%,-12.2%,5.3%,4.2
Cc1ccc(C(=O)NCc2ccc3c(c2)CCN3C(=O)c2ccc(C)cc2)cc1,1.3%[59 µM],nt,22.2%,-26.7%,-10.9%,nt
O=C(O)c1ccccc1NS(=O)(=O)c1ccc2ccccc2c1,1.6%[12.7 µM],17.4,21.4%,-7.2%,-16.8%,-1.9
CCN1CCN(C(=O)c2ccc3c(c2)N(Cc2ccccc2F)C(=O)c2ccccc2S3=O)CC1 (stereo not drawn),?,nt,30.9%,-14.8%,-13.7%,nt
O=C(CSc1nnc(-c2ccccc2)c2ccccc12)NCC1CCCO1 (stereo not drawn),-11.8%,nt,nt,nt,nt,nt
SMILES,G9a block,Six1-Eya2 inh,HP1b binding inh,JMJD2A Tudor inh,BAZ2B block,CtBP-E1A blk
CC(=O)c1cccc(NC(=O)CSc2nc3ccccc3nc2Cc2ccc(F)cc2)c1,3.9%[59 µM],nt,17.5%[57 µM],-17.5%,-1.1%,nt
COc1ccc(/C=N/Nc2nc(-c3ccc(C)cc3)c(NC(C)=O)s2)cc1,10µM*,-12.3,?,56.2µM*,?,-0.1
COc1ccc(-c2cc(C(F)(F)F)nc(SCCC(=O)Nc3cccc(O)c3)n2)cc1,-1.2%[59 µM],nt,27.1%,-22.0%,-4.6%,nt
COc1cccc(-c2nn(C)c3sc(C(=O)N4CCN(c5cccc(C(F)(F)F)c5)CC4)cc23)c1,-32.4%[59 µM],nt,4.7%,-29.0%,nt,nt
CCOC(=O)N1CCN(Cc2nc3ccc([N+](=O)[O-])cc3c(=O)n2-c2ccccc2F)CC1,79.4µM*,-7.5,13.4%,-8.0%,-36.6%,nt
CN(C)c1ccc(/C=C2/C(=O)N(c3ccc([N+](=O)[O-])cc3)N=C2N2CCOCC2)cc1,-6.2%[0.501 µM],nt,nt,nt,7.08µM*,nt
O=C1C2CCCCN2C(=O)N1CCCCN1CCN(c2cccc(Cl)c2)CC1 (stereo not drawn),?,-19.7,8.5%,-25.2%,-19.6%,6.7
CN(CC(=O)Nc1cccc(F)c1)C(=O)c1ccc(N2CCCCCC2)c([N+](=O)[O-])c1,?,-22.6,?,?,?,-15.2
CCCCCSc1nc2sc3c(c2c(=O)n1-c1ccccc1)CCN(C(C)=O)C3,?,nt,2.6%,-27.3%,-16.6%,nt
Cc1ccc(C)c(Nc2c([N+](=O)[O-])ccc3nonc23)c1,?,0.0,?,-31.2%,3.55µM*,?
Cn1cncc1C#Cc1ccc2cc(CCO)oc(=O)c2c1,1.1%[0.501 µM],-6.7,41.4%,-28.1%,56.2µM*,-0.5
Cc1ccc(NCc2n[nH]c(=S)n2-c2ccccc2)cc1,1.58µM*,-0.5,-17.5%,?,?,2.2
O=C(CN1C(=O)C2C3C=CC(C3)C2C1=O)Nc1ccc(F)cc1 (stereo not drawn),-23.1%,3.6,23.7%,-3.3%,18.8%,-15.8
CCCCn1c(SCC(=O)Nc2nnc(C)s2)nnc1-c1ccoc1C,14.4%[59 µM],2.0,12.1%,10.4%,-0.3%,-0.4
O=C(c1sc2cc([N+](=O)[O-])ccc2c1Cl)N1CCCCC1,?,-22.8,?,?,?,-10.9
O=C(NC1CCCc2ccccc21)c1cccnc1 (stereo not drawn),8.0%,-4.4,30.2%,-13.2%,-4.6%,3.6
COC(=O)Nc1ccc(S(=O)(=O)NCc2ccccn2)cc1,13.8%,4.8,-5.9%,5.62µM*,-11.9%,7.8
CCOc1ccc2nc(NC(=O)C(NS(=O)(=O)c3cccs3)C(C)C)sc2c1 (stereo not drawn),17.7%[12.7 µM],1.5,19.1%,-12.2%,11.8%,9.7
